The target in assay [1] is Nuclear receptor coactivator 1 (Homo sapiens) (UniProt Q15788). Briefly: NCOA1 GAL4-fusion reporter inhibition – cell-based, luminescence, quadruplicate, confirmation (AID 588820;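 active means mean inhibition above 46.68%, the untreated control wells mean plus 3 SD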;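 further: 0% = DMSO wells and 100% = gossypol 36 µM treated wells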). The following applies: HEK293 GAL4-SRC1 luciferase reporter, at 3.6 µM, stronger effect = higher value. (Reporter assays use an easily measured gene product as a stand-in for the process of interest.)
Nuclear receptor coactivator 1 (Homo sapiens), sequence (Q15788 whole entry, looked up, the tested form may be a part): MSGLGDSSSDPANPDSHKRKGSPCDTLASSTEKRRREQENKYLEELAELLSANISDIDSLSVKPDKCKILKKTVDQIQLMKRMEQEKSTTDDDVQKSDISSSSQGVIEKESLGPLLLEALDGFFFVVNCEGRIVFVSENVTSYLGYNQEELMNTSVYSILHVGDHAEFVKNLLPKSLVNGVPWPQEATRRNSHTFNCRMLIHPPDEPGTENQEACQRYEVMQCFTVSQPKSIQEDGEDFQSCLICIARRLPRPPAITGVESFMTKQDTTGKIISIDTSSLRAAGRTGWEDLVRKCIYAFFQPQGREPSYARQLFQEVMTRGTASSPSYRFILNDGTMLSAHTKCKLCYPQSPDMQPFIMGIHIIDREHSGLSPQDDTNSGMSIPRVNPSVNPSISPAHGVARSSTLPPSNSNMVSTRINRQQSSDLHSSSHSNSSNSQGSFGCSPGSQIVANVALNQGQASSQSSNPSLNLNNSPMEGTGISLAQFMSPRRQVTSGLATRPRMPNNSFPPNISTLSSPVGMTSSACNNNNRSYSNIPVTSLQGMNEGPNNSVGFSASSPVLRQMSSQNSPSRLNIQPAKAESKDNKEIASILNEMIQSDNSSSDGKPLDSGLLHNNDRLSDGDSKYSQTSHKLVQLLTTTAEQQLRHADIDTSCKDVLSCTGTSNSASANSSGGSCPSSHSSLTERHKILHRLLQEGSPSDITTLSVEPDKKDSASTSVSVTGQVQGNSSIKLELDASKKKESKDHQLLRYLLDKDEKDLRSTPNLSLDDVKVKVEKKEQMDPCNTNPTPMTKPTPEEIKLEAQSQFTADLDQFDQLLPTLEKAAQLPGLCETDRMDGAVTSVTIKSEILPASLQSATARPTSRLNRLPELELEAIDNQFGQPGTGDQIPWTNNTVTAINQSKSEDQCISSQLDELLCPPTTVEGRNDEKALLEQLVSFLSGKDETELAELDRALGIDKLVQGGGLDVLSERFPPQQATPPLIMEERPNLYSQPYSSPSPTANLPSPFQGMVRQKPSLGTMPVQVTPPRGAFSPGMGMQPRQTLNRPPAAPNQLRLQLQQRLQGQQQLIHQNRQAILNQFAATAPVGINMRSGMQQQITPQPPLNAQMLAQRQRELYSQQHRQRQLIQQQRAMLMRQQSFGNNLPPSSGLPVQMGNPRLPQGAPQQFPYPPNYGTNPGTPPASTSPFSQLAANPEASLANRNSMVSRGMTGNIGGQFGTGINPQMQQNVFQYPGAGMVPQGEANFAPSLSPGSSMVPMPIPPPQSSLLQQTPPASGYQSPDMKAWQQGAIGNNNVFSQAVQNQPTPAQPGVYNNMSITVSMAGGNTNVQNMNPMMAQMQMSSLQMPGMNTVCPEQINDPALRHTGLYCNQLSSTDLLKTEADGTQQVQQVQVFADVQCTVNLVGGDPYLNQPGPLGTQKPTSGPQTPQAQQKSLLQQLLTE
Assay [2] is described as follows: repression of VP16-driven luciferase reporter – cell-based, luminescence, high throughput, counter-screen for SRC1 inhibitor project (AID 588824). To be noted: cell-based VP16 transactivation luciferase luminescence; at 3.6 µM; stronger effect = higher value.
Assay [3] concerns transactivating tegument protein VP16 (Human herpesvirus 1). Put plainly: compounds suppressing VP16-driven luciferase signal – cell-based, luminescence, single concentration, counter-screen for SRC2 inhibitor project (AID 652007; in the data active means inhibition above about 36%). The following applies: cell-based VP16 transactivation luciferase reporter, at 8.9 µM, stronger effect = higher value.
The target of assay [4] is Nuclear receptor coactivator 2 (Homo sapiens) (UniProt Q15596). Briefly: inhibition of GAL4-SRC2 driven luciferase expression – cell-based, luminescence, HEK293, triplicate, confirmation (AID 652008;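 active means mean inhibition above 46.5%, the solvent-only control mean plus 3 SD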;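 further: 0% = DMSO-treated cells and 100% = Gossypol at 36 µM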). To be noted: HEK293 GAL4-SRC2 luciferase reporter, at 8.9 µM, stronger effect = higher value.
Nuclear receptor coactivator 2 (Homo sapiens), sequence (Q15596 whole entry, looked up, the tested form may be a part): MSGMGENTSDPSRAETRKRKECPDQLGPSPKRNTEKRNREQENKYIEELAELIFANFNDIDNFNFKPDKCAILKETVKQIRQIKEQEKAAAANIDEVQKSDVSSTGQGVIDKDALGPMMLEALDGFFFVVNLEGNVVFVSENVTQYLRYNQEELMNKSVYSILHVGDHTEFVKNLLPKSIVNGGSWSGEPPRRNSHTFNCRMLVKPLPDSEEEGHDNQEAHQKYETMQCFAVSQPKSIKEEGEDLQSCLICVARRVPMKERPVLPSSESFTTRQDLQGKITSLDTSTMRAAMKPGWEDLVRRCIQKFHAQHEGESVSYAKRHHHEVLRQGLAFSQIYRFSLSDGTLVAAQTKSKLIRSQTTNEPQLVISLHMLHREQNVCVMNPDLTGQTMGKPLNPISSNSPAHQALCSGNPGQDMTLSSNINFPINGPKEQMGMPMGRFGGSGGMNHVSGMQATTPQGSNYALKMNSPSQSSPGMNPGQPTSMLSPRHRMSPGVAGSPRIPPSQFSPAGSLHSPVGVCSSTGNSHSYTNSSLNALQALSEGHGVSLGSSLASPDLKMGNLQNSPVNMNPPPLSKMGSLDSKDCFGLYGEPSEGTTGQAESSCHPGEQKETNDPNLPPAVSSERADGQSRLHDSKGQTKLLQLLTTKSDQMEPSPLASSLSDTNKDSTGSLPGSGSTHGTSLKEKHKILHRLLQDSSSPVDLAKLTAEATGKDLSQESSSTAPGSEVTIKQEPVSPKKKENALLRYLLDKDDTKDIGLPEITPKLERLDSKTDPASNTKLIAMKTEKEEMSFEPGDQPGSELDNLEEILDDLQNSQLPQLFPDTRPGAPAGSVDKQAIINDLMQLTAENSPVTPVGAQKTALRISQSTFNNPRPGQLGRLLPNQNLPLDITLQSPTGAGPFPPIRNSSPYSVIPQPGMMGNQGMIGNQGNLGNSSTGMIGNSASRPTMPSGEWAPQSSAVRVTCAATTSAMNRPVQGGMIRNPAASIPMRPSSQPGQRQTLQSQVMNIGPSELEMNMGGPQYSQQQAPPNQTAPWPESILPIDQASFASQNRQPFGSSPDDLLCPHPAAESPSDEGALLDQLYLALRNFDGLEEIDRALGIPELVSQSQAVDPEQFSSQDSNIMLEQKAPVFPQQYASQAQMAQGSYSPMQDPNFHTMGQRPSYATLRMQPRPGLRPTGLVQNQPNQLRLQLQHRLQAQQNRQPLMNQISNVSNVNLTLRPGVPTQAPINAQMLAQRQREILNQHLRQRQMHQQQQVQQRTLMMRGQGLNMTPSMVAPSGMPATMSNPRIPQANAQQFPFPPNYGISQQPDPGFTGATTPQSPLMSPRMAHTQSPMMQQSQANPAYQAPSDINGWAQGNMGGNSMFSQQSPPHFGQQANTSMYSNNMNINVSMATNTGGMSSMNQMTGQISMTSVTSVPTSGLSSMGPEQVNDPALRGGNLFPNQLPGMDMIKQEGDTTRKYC
Assay [5] in a line: StAR promoter reporter inhibitors, counter-screen for LRH-1 inverse agonist project, cell-based, luminescence, high throughput (AID 651611; in the data active means inhibition above about 28%). The following applies: StAR promoter luciferase reporter counterscreen, at 3.6 µM, stronger effect = higher value. Background: Counterscreens check selectivity or assay interference.
Assay [6] addresses Nuclear receptor subfamily 5 group A member 2 (Homo sapiens) (UniProt O00482). Briefly: NR5A2 activity suppression in reporter cells – cell-based, luminescence, confirmation (AID 651613; in the data active means inhibition above about 42%;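 further: HEK293T cells co-transfected with LRH-1 and StAR promoter luciferase reporter; 0% = vehicle wells and 100% = parental cells lacking receptor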). The following applies: cell-based LRH-1 luciferase reporter, inverse agonism; at 3.6 µM; stronger effect = higher value.
Assay [7] concerns the target Steroidogenic factor 1 (Homo sapiens) (UniProt Q13285). Briefly: inverse agonism at SF1 nuclear receptor – cell-based, luminescence, high throughput, counter-screen for LRH-1 inverse agonist project (AID 651614; in the data active means inhibition above about 44%;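 further: cells cotransfected with StAR promoter reporter and SF1 expression vector; 0% = vehicle on cells with receptor and 100% = vehicle on cells lacking receptor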). The following applies: cell-based SF1 luciferase reporter, at 3.6 µM, stronger effect = higher value.
A short description of assay [8]: compounds suppressing VP16-driven luciferase signal – cell-based, luminescence, high throughput, counter-screen for LRH-1 inverse agonist project (AID 651615; in the data active means inhibition above about 33%). The following applies: Gal4-VP16 luciferase reporter cells, at 3.6 µM, stronger effect = higher value.
Assay [9] in a line: reduced OD of V66 E. coli with T4 gene 2 phage – absorbance, RecBCD inhibitor project, confirmation (AID 651982;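 active means mean inhibition over triplicates exceeding the hit threshold derived in the original primary screen, cut at about 11% in these data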). To be noted: E. coli V66 + T4 2- phage, growth OD; at 11.9 µM; stronger effect = higher value.
Assay [10] in a line: bacterial growth inhibition – absorbance, high throughput, counter-screen for RecBCD inhibitor project (AID 651983; in the data active means inhibition above about 20%;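 further: E. coli strain V66 grown with compound alone and no phage infection; 0% = bacteria with DMSO vehicle only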). To be noted: E. coli viability, absorbance (OD) growth; at 11.9 µM; stronger effect = higher value.
Assay [11] in a line: reduced optical density, T4-challenged addAB+ bacteria – absorbance, E. coli V3065, T4 phage, counter-screen for RecBCD inhibitor project, confirmation (AID 651984;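 active means mean inhibition above the solvent-only control wells' mean plus 3 SD, cut at about 22% in these data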;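 further: higher means less bacterial growth from phage killing when AddAB is blocked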). The following applies: E. coli expressing H. pylori AddAB + T4 phage, OD growth; at 11.9 µM; stronger effect = higher value; gene 2 mutant T4, recBCD-deleted host.
The target of assay [12] is Receptor-interacting serine/threonine-protein kinase 2 (Homo sapiens) (UniProt O43353). Put plainly: inhibitors of RIPK2 association with NOD2 – fluorescence, CHO cells, BLA complementation, triplicate, confirmation (AID 624370;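 active means mean inhibition across replicates above a set limit taken from the earlier primary screen, cut at about 21% in these data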;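 further: 0% = DMSO-only wells and the high end = clavulanate BLA-blocked wells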). To be noted: CCF4 FRET, at 4.98 µM, stronger effect = higher value.
Receptor-interacting serine/threonine-protein kinase 2 (Homo sapiens), sequence (O43353 whole entry, looked up): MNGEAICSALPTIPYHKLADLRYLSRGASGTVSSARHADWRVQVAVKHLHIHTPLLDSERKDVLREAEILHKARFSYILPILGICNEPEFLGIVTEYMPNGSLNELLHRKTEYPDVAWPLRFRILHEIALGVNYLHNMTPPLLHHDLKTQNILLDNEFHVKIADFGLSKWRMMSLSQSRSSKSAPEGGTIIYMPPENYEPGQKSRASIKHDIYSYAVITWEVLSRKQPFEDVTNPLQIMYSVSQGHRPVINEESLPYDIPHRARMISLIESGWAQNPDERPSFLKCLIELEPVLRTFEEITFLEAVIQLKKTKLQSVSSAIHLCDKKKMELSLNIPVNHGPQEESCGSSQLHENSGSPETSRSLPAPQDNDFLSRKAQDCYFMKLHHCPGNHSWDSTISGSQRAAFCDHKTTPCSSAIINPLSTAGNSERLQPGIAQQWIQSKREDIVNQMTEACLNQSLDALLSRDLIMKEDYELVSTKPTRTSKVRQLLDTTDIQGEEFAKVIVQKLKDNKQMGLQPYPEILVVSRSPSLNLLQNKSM
Assay [13] can be described thus: BLA reporter readout interference – cell-based, CHO-K1 CMV-bla, CCF4 FRET, fluorescence, artefact control for NOD2-RIPK2 interaction inhibitor project, confirmation (AID 624371;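 active means mean inhibition above the low-control mean inhibition plus three low-control SD, cut at about 11% in these data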;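 further: 0% = DMSO only wells and 100% = clavulanate high control wells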). To be noted: CCF4 FRET ratio, counterscreen, at 4.98 µM, stronger effect = higher value.

Several values for one entry are separate records, joined by “and”; a condition that tells them apart may be missing. Identical values can stand only once. Unmarked numbers belong to inactive results. Some of the results follow. Activity calls are given as the source filed them. Unless noted, no stated cut-off is given here; in the data, active means inhibition above about 25%; inactive means the rest.

Usually inhibition stands for the change of the read-out against control, counted positive when it falls.

Nuclear receptor subfamily 5 group A member 2 (Homo sapiens), sequence (O00482 whole entry, looked up): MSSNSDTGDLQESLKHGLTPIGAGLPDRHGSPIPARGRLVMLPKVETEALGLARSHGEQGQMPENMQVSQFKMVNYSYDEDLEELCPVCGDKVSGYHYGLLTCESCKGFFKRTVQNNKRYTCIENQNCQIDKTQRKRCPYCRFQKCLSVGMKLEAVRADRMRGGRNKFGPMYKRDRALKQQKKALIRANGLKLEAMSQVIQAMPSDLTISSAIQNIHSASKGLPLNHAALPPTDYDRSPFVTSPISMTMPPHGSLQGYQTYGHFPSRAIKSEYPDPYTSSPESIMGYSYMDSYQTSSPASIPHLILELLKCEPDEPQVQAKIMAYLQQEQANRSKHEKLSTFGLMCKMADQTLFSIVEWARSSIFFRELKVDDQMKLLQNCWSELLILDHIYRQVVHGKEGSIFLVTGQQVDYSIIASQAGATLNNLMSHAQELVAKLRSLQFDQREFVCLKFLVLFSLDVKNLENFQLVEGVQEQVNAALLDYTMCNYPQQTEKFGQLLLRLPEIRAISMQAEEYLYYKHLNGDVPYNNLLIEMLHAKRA
Steroidogenic factor 1 (Homo sapiens), sequence (Q13285 whole entry, looked up, the tested form may be a part): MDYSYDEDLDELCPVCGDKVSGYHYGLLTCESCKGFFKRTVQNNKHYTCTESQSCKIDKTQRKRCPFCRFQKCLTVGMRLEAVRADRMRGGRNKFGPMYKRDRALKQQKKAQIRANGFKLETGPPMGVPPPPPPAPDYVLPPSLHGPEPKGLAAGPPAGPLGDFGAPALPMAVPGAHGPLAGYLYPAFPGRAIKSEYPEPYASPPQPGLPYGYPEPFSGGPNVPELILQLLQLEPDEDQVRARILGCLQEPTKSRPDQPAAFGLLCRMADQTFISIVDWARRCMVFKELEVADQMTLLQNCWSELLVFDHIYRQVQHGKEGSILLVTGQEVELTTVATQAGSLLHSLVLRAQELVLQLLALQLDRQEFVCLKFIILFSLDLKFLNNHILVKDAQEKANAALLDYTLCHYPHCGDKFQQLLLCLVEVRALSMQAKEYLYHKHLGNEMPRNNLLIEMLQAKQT

As to `O=[N+]([O-])c1ccc2c(c1)-c1ccccc1C2=NO`, the inhibition in assay [1] is 21.4%; in assay [2] it was 9.81%; in [3], 12.1%; in assay [4], 13.5%.

Turning to `Cc1cc(NC2CCCC2)n2ncc(-c3ccccc3)c2n1`, the inhibition is -78.1% in assay [1], -34.6% in assay [2], -46.2% in [3] and 36.5% in assay [4].

For `CCN(C(=O)c1cc(S(=O)(=O)N2CCCCC2)c[nH]1)c1ccc(OC)cc1`, the inhibition in assay [1] is 28.1%; in assay [2] it was 22.5%; in assay [3], 8.33%; in assay [4], 25.9%.

With `COc1ccc(S(=O)(=O)N2CCOCC2)cc1NC(=O)CCNC(=O)c1ccc(Br)cc1`, the inhibition in assay [1] is 64.3% (active); in [2], 61.1% (active); in assay [5], 90.4% (active); in assay [6], 100% (active); in assay [7] it was 95% (active); in [8] it was 67.4% (active). In addition, the inhibition was 2.56% in [3] and 44.6% in assay [4].

Take `Cc1cc(NC(=O)Cc2ccccc2)c2ccccc2n1`: the inhibition in [1] was 11.1%; in assay [2] it was 36.5% (active); in [3] it was 9.96%; in assay [4], 24.6%.

On to `Cc1ccc(C(=O)C(C(=O)/C=C/c2ccccc2)=C2SCCCS2)cc1`, for which the inhibition in assay [1] was 44.4%; in [2], 34.3% (active); in assay [5] it was 30.6% (active); in assay [6] it was 54.2% (active); in assay [7], 47.2% (active); in [8] it was 44.5% (active). In addition, the figures for the inhibition in assay [3] and in [4] were 42.6% (active) and 56% (active), respectively.

Take `CC1CCN(c2ccc(-c3cccc(NC(=O)C(F)(F)F)c3)nn2)CC1`: the inhibition in assay [1] is -55.7%; in [2] it was -29.6%; in [3], -9.14%; in [4], 60% (active).

As for `O=C1c2c(O)ccc(O)c2C(=O)c2c(NCCNCCO)ccc(NCCNCCO)c21`, the inhibition in assay [1] is -142% and -11.9%; in assay [2], 20.7% and 0.91%; in assay [6], 77.4% (active); in assay [7], 56.3% (active).

In the case of `NC(=S)NN=Cc1ccc(OC(=O)COc2cc(Cl)c(Cl)cc2Cl)cn1`, the inhibition in assay [1] is 23.4%; in assay [2], 18.9%; in assay [9], 1.21%; in assay [10] it was 5.2%; in assay [11] it was 23.4% (active).

With `Cc1cc(Nc2cccc(Cl)c2)nc(NCc2ccccc2)n1`, the inhibition in assay [1] is -6.91%; in [2] it was 12.4%; in assay [3], -3.2%; in assay [4] it was 13.1%.

As for `CCN1CCN(C(=S)c2ccc(-c3ccccc3)cc2)CC1`, the inhibition in assay [1] was 37.8%; in assay [2], 12.8%; in assay [3], 15.4%; in [4], 78.8% (active).

On to `Cc1ccc(-c2nnc(SCC(=O)Nc3ccccc3F)o2)cc1`, for which the inhibition in assay [1] is -8.02%; in [2], 26.2% (active); in [3], 19.4%; in assay [4], 60% (active).

Regarding `CCn1ccnc1CN(C)Cc1cn[nH]c1-c1ccc(F)cc1F`, the inhibition in assay [1] is 30.6%; in [2], 15.7%; in [3] it was -19.6%; in assay [4], 10.5%.

Consider `c1ccc2c(-c3cccc4nccn34)cncc2c1`, for which the inhibition in assay [1] was 33.6%; in [2], 30.7% (active); in assay [3], 5.09%; in assay [4], 11%.

With `CC(=O)N1CCCC(c2cc(C(=O)Nc3ccccc3)no2)C1` (configuration not stated), the inhibition in assay [1] is -48.3%; in [2], -15.3%; in assay [3], -36.7%; in [4] it was 40.6%.

Take `O=C(Nc1cccc2c1CCCC2)c1cc([N+](=O)[O-])ccc1Cl`: the inhibition was 19% in assay [1], 25% in assay [2], 48.5% (active) in assay [3] and 62.2% (active) in assay [4].

Consider `CN(C)c1ccc(Sc2ccc3nc(N)nc(N)c3c2)cc1`, for which the inhibition in assay [1] is 14.5%; in assay [2] it was 27.5% (active); in assay [5], 60.9% (active); in assay [6] it was 107% (active); in assay [7], 61.6% (active); in assay [8], 80.2% (active).

As for `Cc1ccc(Oc2ccc(C(=O)NCc3ccncc3)cc2)cc1`, the inhibition is 2.24% in assay [1]; 23.4% in assay [2]; 10.2% in assay [5]; 76.8% (active) in [6]; 67.9% (active) in assay [7]; 52.9% (active) in [8]. Moreover, the values for the inhibition in assay [3] and in [4] were 7.11% and 21.1%, respectively.

Regarding `Cc1ncc(CO)c(/C=N/Nc2ccc(C(F)(F)F)cn2)c1O`, the inhibition in assay [1] was 11.6%; in [2], 18.7%; in assay [5] it was 71.1% (active); in assay [6] it was 84% (active); in assay [7] it was 70.5% (active); in assay [8], 65.7% (active). Further, the inhibition is 8.88% in assay [3] and 38.8% in [4].

For `Cc1ccc(OCC(=O)NC(=S)Nc2ccccn2)c(Br)c1`, the inhibition in assay [1] is -49%; in assay [2] it was -39.2%; in assay [3], 20.5%; in assay [4], 37.7%.

In the case of `Cc1sc2ncnc(NC3CCN(Cc4ccccc4)CC3)c2c1C`, the inhibition is -6.93% in assay [1], 23.8% in assay [2], 14.3% in assay [3] and 29% in assay [4].

In the case of `O=C(Nc1ccc(OCc2ccccc2Cl)cc1)c1cccnc1`, the inhibition in assay [1] was -2.33%; in assay [2] it was -5.23%; in assay [3] it was 27%; in assay [4], 52.2% (active).

As to `COc1ccc2c(=O)cc(-c3ccncc3)oc2c1OC`, the inhibition in [1] was 43.9%; in assay [2], 19.3%; in [3] it was -15.8%; in assay [4] it was 41.5%.

As for `Cc1nnc(SCC(=O)Nn2cnnc2)s1`, the inhibition is -0.84% in [12] and -0.41% in assay [13].

Regarding `CCOC(=O)C1CCN(C(=O)c2ccc(OCC(=O)Nc3cccc(C(F)(F)F)c3)c(OC)c2)CC1`, the inhibition was 4.29% in assay [1], 35.4% (active) in assay [2], 24.1% in assay [3] and 45.3% in assay [4].
